TEAD-YAP inh: TEAD-YAP interaction inhibition, primary screen, TEAD-YAP interaction inhibitor project, luminescence, HEK-TIYL cells | hit rate 1.4% among 640,000 | TEAD-Gal4/YAP UAS-luciferase luminescence | AID 1259422, 2018 | inhibition, % at 9.12 µM; in the data active = inhibition above about 32%;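 note: 0% = median of test compound wells and 100% = reference inhibitor wells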
FBW7 act: FBW7 E3 ligase activators, primary screen, biochemical, AlphaScreen, human; hit rate 0.13% among 650,000; F-box/WD repeat-containing protein 7 (Homo sapiens), Q969H0; AlphaScreen FBW7–phospho-cyclin E peptide binding, activator screen; normalized activity (activation), % at 26.1 µM; in the data active = normalized activity above about 1.9%;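 note: purified mutant Fbw7 with reduced substrate affinity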
MITF inh: MITF inhibitors, primary screen, biochemical, AlphaScreen, human; Microphthalmia-associated transcription factor (Homo sapiens), O75030; AlphaScreen MITF homodimerization, bead proximity signal; inhibition, % at 2.6 µM; hit rate 0.91% among 650,000; in the data active = inhibition above about 50%;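 note: 0% = vehicle wells with protein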
GPR151 ag: activators of human GPR151, primary screen, cell-based, PathHunter beta-arrestin, luminescence; G-protein coupled receptor 151 (Homo sapiens), Q8TDV0; PathHunter beta-arrestin GPR151 cells; activation, % at 11.2 µM; hit rate 1% among 650,000; in the data active = activation above about 4.9%;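 note: 0% = median of compound wells and 100% = cells with positive control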
Target sequence (Q8TDV0 whole entry, looked up): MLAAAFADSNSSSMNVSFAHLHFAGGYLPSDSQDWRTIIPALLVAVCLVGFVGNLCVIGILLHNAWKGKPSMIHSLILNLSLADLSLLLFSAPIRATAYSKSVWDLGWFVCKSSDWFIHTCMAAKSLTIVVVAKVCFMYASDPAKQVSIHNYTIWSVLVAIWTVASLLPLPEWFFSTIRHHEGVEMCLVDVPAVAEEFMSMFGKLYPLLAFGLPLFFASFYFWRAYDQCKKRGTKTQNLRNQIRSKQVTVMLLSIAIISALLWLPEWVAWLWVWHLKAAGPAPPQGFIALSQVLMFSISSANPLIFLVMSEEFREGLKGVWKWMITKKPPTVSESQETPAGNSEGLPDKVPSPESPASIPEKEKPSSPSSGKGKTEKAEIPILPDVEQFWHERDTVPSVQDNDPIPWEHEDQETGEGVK
* hit, by the source's call. Most compounds without a hit are left out; they make up all but 3.5% or so of the library.

For O=C1c2ccccc2-c2c(Nc3ccccc3)c(=O)[nH]c3cccc1c23 the results were TEAD-YAP inh 49*, FBW7 act 0, MITF inh 7 and GPR151 ag 0.
Screening CC(=O)Nc1cccc2c1C(=O)c1cccc(NC(C)=O)c1C2=O returned TEAD-YAP inh 3, FBW7 act 0, MITF inh -9 and GPR151 ag -1.
O=C(Nc1nc2ccccc2s1)c1ccccc1Cl was read as TEAD-YAP inh 81*, FBW7 act 0, MITF inh -18 and GPR151 ag -10.
`CC(=O)CC(O)(c1ccccc1)C(F)(F)C(F)F` (stereo not drawn) gave TEAD-YAP inh -14, FBW7 act 0, MITF inh 5 and GPR151 ag 1.
O=c1[nH]c(CCl)nc2sc(-c3ccccc3)cc12 was read as TEAD-YAP inh 33*, FBW7 act 0, MITF inh 5 and GPR151 ag -2.
COC(=O)C1=CN(Cc2ccc(OC)c(OC)c2)C=C(C(=O)OC)C1c1ccccc1OC was read as TEAD-YAP inh -31, FBW7 act 1, MITF inh 10 and GPR151 ag -1.
`COc1ccc(CCNc2cc(N3CCN(C(C)=O)CC3)ccc2[N+](=O)[O-])cc1OC` gave TEAD-YAP inh 46*, FBW7 act 0, MITF inh -10 and GPR151 ag 1.
For COc1cc(N/C=C(\C#N)c2nc(-c3cc4ccccc4oc3=O)cs2)c(OC)cc1Cl the results were TEAD-YAP inh 1, FBW7 act 0, MITF inh 1 and GPR151 ag -1.
Screening COC(=O)/C=C1\S/C(=N\N=C\c2ccc3c(c2)OCO3)NC1=O returned TEAD-YAP inh -2, FBW7 act 0, MITF inh -1 and GPR151 ag -1.
CNC(=O)c1ccccc1Nc1nc(Nc2ccc(N3CCOCC3)c(F)c2)ncc1Cl was read as TEAD-YAP inh 63*, FBW7 act 0, MITF inh -3 and GPR151 ag 2.
COc1ccc(S(=O)(=O)N2c3ccc(F)cc3CCC2C)cc1 (stereo not drawn) was read as TEAD-YAP inh 56*, FBW7 act 0, MITF inh -16 and GPR151 ag 1.
Cc1ccc(-c2cn3cccnc3n2)cc1NC(=O)c1cccc(F)c1 was read as TEAD-YAP inh -3, FBW7 act 0, MITF inh 13 and GPR151 ag 0.
`S=c1[nH]nc(-c2ccccc2)n1-c1ccccc1` gave TEAD-YAP inh 8, FBW7 act 0, MITF inh 7 and GPR151 ag 0.
`CCOCCC(=O)N(CC)c1ccccc1` gave TEAD-YAP inh 6, FBW7 act 1, MITF inh -11 and GPR151 ag 0.
Screening CCOc1ccc(/C=N\NC(=O)c2ccccn2)cc1 returned TEAD-YAP inh 36*, FBW7 act 0, MITF inh 18 and GPR151 ag -6.
O=C(O)/C=C/c1ccc(O)c(O)c1 was read as TEAD-YAP inh -5, FBW7 act 0, MITF inh 46 and GPR151 ag 0.
`OCCNc1nc(Nc2ccc3ncccc3c2)nc2c1ncn2-c1ccccc1` gave TEAD-YAP inh 45*, FBW7 act 0, MITF inh 19 and GPR151 ag -1.
For CCC(=O)Nc1nc(C)c(-c2csc(Nc3ccc(NC(C)=O)cc3)n2)s1 the results were TEAD-YAP inh 44*, FBW7 act 0, MITF inh 13 and GPR151 ag -2.
Cc1nc(C)c(-c2csc(Nc3cccc(O)c3)n2)s1 was read as TEAD-YAP inh 35*, FBW7 act 0, MITF inh 10 and GPR151 ag -1.
`CC(=O)N(C1=C(N(C)C)C(=O)c2ccccc2C1=O)c1ccc(Cl)c(Cl)c1` gave TEAD-YAP inh 82*, FBW7 act -1, MITF inh 15 and GPR151 ag -4.
Cc1ccc(NC(=O)CCC(=O)N/N=C/c2ccc(N(C)C)cc2)cc1 was read as TEAD-YAP inh 10, FBW7 act 0, MITF inh 11 and GPR151 ag 1.
For COc1ccc(S(=O)(=O)N2CCCC(C(=O)Nc3c4c(nn3C)CCC4)C2)cc1 (stereo not drawn) the results were TEAD-YAP inh 12, FBW7 act 0, MITF inh -1 and GPR151 ag 2.
For CC(C)n1cnc2c(Nc3ccc(N4CCOCC4)cc3)nc(Nc3ccc(-n4ccnc4)cc3)nc21 the results were TEAD-YAP inh 50*, FBW7 act 0, MITF inh 3 and GPR151 ag 4.
For Cc1cc(C)nc(Nc2ccc(Oc3ccccc3)cc2)n1 the results were TEAD-YAP inh 46*, FBW7 act 0, MITF inh 7 and GPR151 ag -2.
`COC(=O)c1ccc(-n2c(C)cc(/C=C(\C#N)C(=O)N3CCOCC3)c2C)cc1` gave TEAD-YAP inh 1, FBW7 act 0, MITF inh 13 and GPR151 ag 0.
Screening O=C(CSc1nc2ccccc2[nH]1)Nc1ccc(Cl)c(C(=O)O)c1 returned TEAD-YAP inh -4, FBW7 act -1, MITF inh -3 and GPR151 ag 0.
For Cc1ccccc1N(Cc1ccccc1)Cc1ccccc1 the results were TEAD-YAP inh -14, FBW7 act 0, MITF inh -3 and GPR151 ag -1.
For O=C(CNC(=O)c1ccc2c(c1)OCO2)N/N=C/c1ccc2c(c1)OCO2 the results were TEAD-YAP inh -5, FBW7 act 0, MITF inh 8 and GPR151 ag -1.
`Oc1c(C(Nc2ccc(Cl)cc2)c2ccccn2)ccc2cccnc12` (stereo not drawn) gave TEAD-YAP inh 16, FBW7 act -2, MITF inh 69* and GPR151 ag 0.
Screening COc1cc2[nH]c(=S)n(C3CC3)c(=O)c2cc1OC returned TEAD-YAP inh 19, FBW7 act 0, MITF inh 10 and GPR151 ag 1.
`CCOC(=O)/C(C#N)=C/c1ccc(OC(=O)c2ccco2)c(OCC)c1` gave TEAD-YAP inh 9, FBW7 act 0, MITF inh -11 and GPR151 ag 3.
For c1ccc(Nc2nc(Nc3cccnc3)nc3nc[nH]c23)cc1 the results were TEAD-YAP inh 58*, FBW7 act 0, MITF inh -4 and GPR151 ag 1.

Source: PubChem (The Scripps Research Institute Molecular Screening Center)
